The source of these data is PubChem BioAssay.

Values joined by “and” are separate entries in the source; they are usually repeats but may differ in a detail not shown here. Equal values may be shown once. The source holds several records for some structures; these can differ, active in one and inactive in another. Active and inactive are the calls of the source. Unless noted, how the calls were made is not given here.

Assay [1] in a line: signal quenchers or enhancers, Cy5 substrate/SSB – biochemical, NIH Clinical Collection, E. coli SSB, artefact control for HCV NS3 helicase inhibitor project (AID 743268). The settings on record: Cy5-oligo bound E. coli SSB, fluorescence interference.
The subject of assay [2] is Hepatitis C virus NS3 helicase. The assay can be described thus: blockers of NS3h binding to DNA – biochemical, fluorescence polarization, NIH Clinical Collection, primary screen (AID 743270). The note with it: NS3 helicase binding to Cy5-dT15 DNA, stronger effect = higher value, concentration not given here.
Assay [3] addresses Single-stranded DNA-binding protein (Escherichia coli (strain K12)) (UniProt P0AGE0). Description: SSB-ssDNA binding inhibitors – biochemical, fluorescence polarization, NIH Clinical Collection, counter-screen for HCV NS3 helicase inhibitor project (AID 743271; in the data active means inhibition above about 28%). The settings on record: E. coli SSB-DNA binding, stronger effect = higher value, concentration not given here. For orientation: Polarisation of emitted light reports the rotation of a fluorescent probe.

Assay [4] is described as follows: compounds distorting NS3 helicase fluorescence signal – biochemical, NIH Clinical Collection, artefact control for HCV NS3 helicase inhibitor project (AID 743272).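 Further: HCV NS3 helicase with a Cy5 labelled single stranded DNA probe.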 The note with it: fluorescence interference counterscreen, HCV NS3 helicase assay; stronger effect = lower value. A general note: Counterscreens check selectivity or assay interference.
Assay [5] can be described thus: Wnt pathway potentiators raising nuclear beta-catenin – imaging, WNT3A-conditioned medium, mouse C2C12, NPC library, primary screen (AID 1117326; in the data active means nuclear beta-catenin stimulation mostly above about 4.2%, no sharp cut-off; inactive means mostly below about 10%). The note with it: stronger effect = higher value.
Assay [6] is described as follows: stimulators of insulin release from INS-1E, primary screen, cell-based, 5 mM glucose, NPC library (AID 1117329;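 active means compound raises insulin release from rat beta cells at 5 mM glucose, no numeric limit stated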). The note with it: rat INS-1E insulin secretion, at 10 µM, stronger effect = higher value.
A short description of assay [7]: growth inhibition of GSK3B-pretreated HCT116 cells – cell-based, CellTiter-Glo, 0.2 to 20 µM (AID 1117336;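 active means compounds lowering colon cancer cell viability after pretreatment blocking the GSK3B kinase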). The settings on record: HCT116 viability after GSK3B inhibitor, at 20 µM, stronger effect = higher value. On the technique in general: In ATP-based viability assays light output follows the ATP content of the culture.
Assay [8] in a line: inhibition of endothelial tube formation, primary screen, imaging, VEGF stimulated, CD31 staining, tube area, NPC library (AID 1117340;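 active means compound that reduces growth-factor-driven endothelial tube area in a mixed cell culture, no cutoff stated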). The note with it: VEGF-stimulated ADSC/ECFC co-culture, at 10 µM, stronger effect = higher value.
A short description of assay [9]: GLP1 release stimulators, primary, NCI-H716, NPC library (AID 1117341;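 active means compound raises GLP1 secretion from the human gut endocrine cells, with no numeric limit stated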). The note with it: NCI-H716 cells, at 10 µM, stronger effect = higher value.
Assay [10] can be described thus: HCT116 colon cancer cell growth inhibition, primary screen, CellTiter-Glo luminescence, NPC library (AID 1117342;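 active means compounds that lower survival of HCT116 colon cancer cells in the luminescence readout, no numeric limit stated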). The settings on record: at 20 µM (top of the series).
The nature of assay [11]: reduced SW480 viability measured with CellTiter-Glo, NPC library, primary (AID 1117343;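 active means compounds that lower viability of the colon cancer cells in the luminescence readout, with no numeric limit stated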). The note with it: CellTiter-Glo luminescence; at 20 µM (top of the series).
Assay [12] in a line: NPC library primary testing for decreased DLD-1 cell viability via CellTiter-Glo (AID 1117346;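 active means compounds that lower survival of DLD-1 colon cancer cells in the luminescence readout, no cutoff given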). The note with it: DLD-1 viability, CellTiter-Glo luminescence; at 20 µM (top of the series).
The target in assay [13] is 6-phosphogluconate dehydrogenase, decarboxylating (Homo sapiens) (UniProt P52209). The assay can be described thus: inhibition of human phosphogluconate dehydrogenase – biochemical, recombinant enzyme, NADPH absorbance, primary screen (AID 1159550;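 active means at least 20% inhibition of 6-phosphogluconate dehydrogenase activity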). The note with it: recombinant 6PGD, NADPH absorbance 341 nm; at 10 µM; stronger effect = higher value.
Chain of 6-phosphogluconate dehydrogenase, decarboxylating (Homo sapiens) (P52209 whole entry, looked up): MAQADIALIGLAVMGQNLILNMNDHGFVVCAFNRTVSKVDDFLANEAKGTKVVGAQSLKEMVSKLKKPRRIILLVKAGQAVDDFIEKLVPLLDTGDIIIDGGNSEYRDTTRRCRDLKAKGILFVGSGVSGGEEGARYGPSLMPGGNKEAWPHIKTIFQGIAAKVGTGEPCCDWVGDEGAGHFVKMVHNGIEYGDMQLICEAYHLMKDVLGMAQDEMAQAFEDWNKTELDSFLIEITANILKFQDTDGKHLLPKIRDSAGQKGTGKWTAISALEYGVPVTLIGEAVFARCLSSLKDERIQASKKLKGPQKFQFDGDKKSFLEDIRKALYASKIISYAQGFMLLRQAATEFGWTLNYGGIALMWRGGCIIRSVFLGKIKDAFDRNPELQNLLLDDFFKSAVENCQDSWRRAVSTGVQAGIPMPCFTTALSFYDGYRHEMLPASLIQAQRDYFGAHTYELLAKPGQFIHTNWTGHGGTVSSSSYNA
Assay [14] is described as follows: viability loss with induced miR-34 in A549 – imaging, A549 dox-inducible miR-34, nuclei and caspase counts, primary screen (AID 1347080;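 active means compounds whose cell count with miR-34 switched on is under 0.7 times the count with it off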). The settings on record: A549 miR-34 inducible, Hoechst nuclei count, 48 h.
Assay [15] in a line: MELAS cybrid and Rieske KO viability enhancers – cell-based, MELAS cybrids, Rieske KO mouse fibroblasts, CellTiter-Glo, primary screen (AID 1508586;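 active means mean z-score across replicates of 1.96 or higher in either the MELAS or the Rieske mutant cell line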;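 further: z relative to plate mean and SD of compound and empty wells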). The settings on record: low glucose.
The target of assay [16] is NAD(+) hydrolase SARM1 (Homo sapiens) (UniProt Q6SZW1). Description: blocking NAD cleavage by SARM1 SAM-TIR – cell lysate, NAD-Glo luminescence (AID 1508614;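 active means compound whose remaining NAD level is above about 45 nM, limit read from the data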). The note with it: SAM-TIR HEK293T lysate NADase, at 1 µM, stronger effect = higher value.
Chain of NAD(+) hydrolase SARM1 (Homo sapiens) (Q6SZW1 whole entry, looked up, the tested form may be a part): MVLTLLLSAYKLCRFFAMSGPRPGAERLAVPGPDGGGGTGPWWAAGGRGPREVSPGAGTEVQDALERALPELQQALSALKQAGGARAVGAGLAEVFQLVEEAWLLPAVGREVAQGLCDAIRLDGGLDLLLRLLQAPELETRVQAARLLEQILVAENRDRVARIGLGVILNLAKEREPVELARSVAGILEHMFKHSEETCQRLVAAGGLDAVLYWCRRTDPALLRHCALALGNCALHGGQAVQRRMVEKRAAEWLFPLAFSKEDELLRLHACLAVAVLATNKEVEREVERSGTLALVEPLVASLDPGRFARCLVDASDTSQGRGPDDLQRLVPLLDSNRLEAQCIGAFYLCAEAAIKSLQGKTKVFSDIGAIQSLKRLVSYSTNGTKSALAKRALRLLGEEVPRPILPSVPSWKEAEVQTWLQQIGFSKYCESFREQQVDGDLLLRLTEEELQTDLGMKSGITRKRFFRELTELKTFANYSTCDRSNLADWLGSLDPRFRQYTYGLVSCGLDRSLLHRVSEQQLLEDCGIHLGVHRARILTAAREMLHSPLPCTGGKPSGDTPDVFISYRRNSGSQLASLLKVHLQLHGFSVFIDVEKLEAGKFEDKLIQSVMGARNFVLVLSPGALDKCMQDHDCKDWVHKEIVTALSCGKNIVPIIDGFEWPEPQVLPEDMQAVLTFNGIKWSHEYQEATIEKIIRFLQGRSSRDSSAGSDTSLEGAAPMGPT
Assay [17] concerns the target Mitogen-activated protein kinase 7 (Homo sapiens) (UniProt Q13164). The assay can be described thus: Gal4-ERK5 driven luciferase induction – cell-based, HTS, primary screen (AID 1508626;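 active means luciferase signal above three times the same-plate solvent-only control wells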;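 further: luciferase driven by Gal4-ERK5 fusion binding five Gal4 sites before minimal TATA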). The note with it: HeLa Gal4-ERK5 transactivation, 18 h, at 5 µM, stronger effect = higher value.
A further assay concerns F380Y. Description: BK channel mutant inhibitors and activators – cell-based, U2OS BacMam, thallium flux, beta subunits, selectivity assay, profiling panel (AID 1259406;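 active means thallium flux through the channel raised or lowered by more than 3 SD from vehicle-only wells, actives on both sides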;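 further: initial slope of Thallos dye fluorescence rise after thallium is added; log ratio against the mean of 0.3% DMSO vehicle wells on the same plate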). The settings on record: U2OS BacMam BK variants, at 30 µM.
The nature of assay [18]: P. berghei load reduction in hepatocytes – cell-based, HepG2, luciferase luminescence, HepG2 viability, primary screen (AID 624349; in the data active means parasite load remaining mostly below about 12%, no sharp cut-off; inactive means mostly above about 10%;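 further: 100% = mean of DMSO negative control wells on the same plate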). The note with it: P. berghei liver stage in HepG2, luciferase luminescence, concentration not given here; parasite load remaining: stronger effect = lower value; viability: measured here: HepG2 viability without parasites.
A short description of assay [19]: EMT-state selective cytotoxicity in co-culture – imaging, PC-3E GFP, TEM4-18 mCherry, primary screen (AID 1345086;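 active means compounds killing one labelled cell type while sparing the other, by normalised counts and ratio limits, not self-fluorescent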;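 further: cells exposed to compound for 72 h before imaging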;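 on red/green cell ratio (normalised): normalised mesenchymal count divided by normalised epithelial count so high means epithelial killing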). The settings on record: PC-3E GFP / TEM4-18 mCherry co-culture, imaging cell counts, at 1 µM.
[20] abbreviates: MELAS cybrid survival, CellTiter-Glo 48 h, stronger effect = higher value.
Where [21] appears, read: Rieske KO mouse fibroblast survival, CellTiter-Glo 72 h.

Chain of Mitogen-activated protein kinase 7 (Homo sapiens) (Q13164 whole entry, looked up, the tested form may be a part): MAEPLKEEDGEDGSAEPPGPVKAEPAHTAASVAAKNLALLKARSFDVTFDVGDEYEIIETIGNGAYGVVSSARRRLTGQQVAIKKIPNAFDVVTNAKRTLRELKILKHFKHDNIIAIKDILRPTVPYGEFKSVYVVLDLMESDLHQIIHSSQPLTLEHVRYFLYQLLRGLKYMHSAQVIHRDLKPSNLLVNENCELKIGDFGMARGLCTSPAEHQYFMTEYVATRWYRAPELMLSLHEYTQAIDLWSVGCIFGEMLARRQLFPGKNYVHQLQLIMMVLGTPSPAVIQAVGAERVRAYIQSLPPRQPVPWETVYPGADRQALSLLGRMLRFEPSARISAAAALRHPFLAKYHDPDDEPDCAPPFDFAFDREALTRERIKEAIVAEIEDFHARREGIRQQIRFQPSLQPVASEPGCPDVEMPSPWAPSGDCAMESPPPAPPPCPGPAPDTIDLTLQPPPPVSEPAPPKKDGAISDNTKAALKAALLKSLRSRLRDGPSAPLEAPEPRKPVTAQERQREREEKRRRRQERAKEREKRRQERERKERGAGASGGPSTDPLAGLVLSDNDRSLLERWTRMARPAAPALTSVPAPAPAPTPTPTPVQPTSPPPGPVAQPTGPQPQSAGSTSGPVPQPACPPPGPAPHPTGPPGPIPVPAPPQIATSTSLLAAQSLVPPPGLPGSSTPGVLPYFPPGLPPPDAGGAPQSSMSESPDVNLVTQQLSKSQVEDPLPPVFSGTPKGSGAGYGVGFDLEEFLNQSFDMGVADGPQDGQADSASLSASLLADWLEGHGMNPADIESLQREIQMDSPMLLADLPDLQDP

By inhibition is commonly meant the relative decrease from the control value, in per cent. As to `Cc1cccc(CN2CCN(C(c3ccccc3)c3ccc(Cl)cc3)CC2)c1` (stereo unspecified), the fluorescence ratio is 0.1 (active) in assay [1] and 0.96 (inactive) in assay [4]. Further, the inhibition is -3.18% (inactive) in [2], 7.91% (inactive) in [3] and -14.5% (inactive) in assay [13]. In addition, the nuclear beta-catenin stimulation was 5.6% (inactive) in [5] (at 10 µM) and -0.6% in assay [5] (stimulation, at 2 µM). Also, the insulin secretion stimulation in assay [6] was -1.7% (inactive). The viability decrease in assay [7] is 77.3% (active). Moreover, the tube area decrease in [8] is 33.4% (inactive). Moreover, in assay [9], the GLP1 secretion stimulation was -2.1% (inactive). Moreover, the inhibition of viability in [10] is 83.5% (active). The values for the viability decrease (inhibition) in assay [11] and in assay [12] were 116% (active) and 87.8% (active), respectively. For the same compound, the fold change was 0.91 (inactive) and 0.869 (inactive) and 0.905 (inactive) in [14] (stronger effect = lower value, cell number ratio, induced over uninduced); 2.01 and 1.32 and 1.69 in assay [14] (measured here: relative caspase fold change +Dox/-Dox). Moreover, the cell count in [14] (measured here: total cells with miR-34 induction, stronger effect = lower value) is 8220 and 9250 and 10600; in assay [14] (measured here: total cells without miR-34 induction) it was 9040 and 10700 and 11700. For the same compound, the results for the z-score in assay [15] (setting [20]) and in assay [15] (setting [21]) were -0.845 (inactive) and -0.151, respectively. The remaining NAD in assay [16] was 10 nM (inactive). Also, the luciferase signal in [17] was 96 AU (inactive). In the assay on F380Y, the log fold change Tl+ flux was 0.0137 (inactive).
For orientation: viability means a read-out of living cells in per cent, often relative to untreated cells. Turning to `Cc1ccc(O)c([C@H](CCN(C(C)C)C(C)C)c2ccccc2)c1`, the parasite load remaining in [18] was 63.7% (inactive). In addition, the viability in [18] came to 67.2%. In addition, the figures for the fluorescence ratio in assay [1] and in [4] were 1 (inactive) and 0.97 (inactive), respectively. Besides, the inhibition is -4.36% (inactive) in assay [2], 1.44% (inactive) in assay [3] and -2.71% (inactive) in assay [13]. The nuclear beta-catenin stimulation in assay [5] (at 10 µM) is 0.8% (inactive); in assay [5] (stimulation, at 2 µM), 3.5%. Besides, the insulin secretion stimulation in assay [6] is 30.8% (active). Further, in [7], the viability decrease was 35.6% (inactive). In addition, the tube area decrease in [8] is -14% (inactive). Also, the GLP1 secretion stimulation in assay [9] is 8.3% (inactive). In [10], the inhibition of viability is 44.4% (inactive). Besides, the viability decrease (inhibition) was 69.7% (active) in assay [11] and -2.4% (inactive) in [12]. Also, the z-score in [15] (setting [20]) was -0.175 (inactive); in assay [15] (setting [21]), 0.484. Also, the luciferase signal in assay [17] is 64 AU (inactive). In addition, the log fold change Tl+ flux in the assay with F380Y is 0.149 (active).
Take `CC(C)(C)NC[C@H](O)COc1nsnc1N1CCOCC1`: the parasite load remaining in assay [18] is 64.7% (inactive) and 81.2% (inactive) and 46% (inactive). For the same compound, in [18], the viability is 97.8% and 98% and 104%. Besides, the fluorescence ratio was 0.99 (inactive) in assay [1] and 0.98 (inactive) in [4]. In addition, the inhibition was 0.45% (inactive) in assay [2], 2.57% (inactive) in assay [3] and -2.5% (inactive) in assay [13]. For the same compound, the nuclear beta-catenin stimulation was 2.1% (inactive) in assay [5] (at 10 µM) and 0.4% in assay [5] (stimulation, at 2 µM). Besides, the insulin secretion stimulation in assay [6] is 3.2% (inactive). Moreover, the viability decrease in assay [7] was 6.4% (inactive). The tube area decrease in assay [8] is -8.3% (inactive). Besides, in assay [9], the GLP1 secretion stimulation was 1.7% (inactive). For the same compound, in assay [10], the inhibition of viability was -6.3% (inactive). For the same compound, the viability decrease (inhibition) in assay [11] is -4.9% (inactive); in [12], -2.7% (inactive). For the same compound, the z-score is 0.744 (inactive) and 0.988 (inactive) in [15] (setting [20]); 0.265 and 0.0861 in assay [15] (setting [21]). For the same compound, the remaining NAD in assay [16] is 10 nM (inactive). Also, the luciferase signal in assay [17] was 32 AU (inactive). Also, the log fold change Tl+ flux with F380Y is 0.0205 (inactive).
Regarding `CCCSc1ccc2nc(NC(=O)OC)[nH]c2c1`, the fluorescence ratio in assay [1] and in [4] was 1.01 (inactive) in each case. Further, the inhibition in [2] is -2.27% (inactive); in assay [3], -1.24% (inactive); in assay [13] it was -6.38% (inactive). Besides, the nuclear beta-catenin stimulation in assay [5] (at 10 µM) was 49% (active); in [5] (stimulation, at 2 µM), 24.2%. The insulin secretion stimulation in [6] was -1% (inactive). In addition, the viability decrease in assay [7] is 87.3% (active). Moreover, the tube area decrease in [8] was 102% (active). In addition, the GLP1 secretion stimulation in [9] is 0.9% (inactive). In addition, the inhibition of viability in assay [10] was 76% (active). In addition, the viability decrease (inhibition) in assay [11] is 86.6% (active); in [12], 56.7% (active). Further, the red/green cell ratio (normalised) in [19] (actives lie on both sides, counts scaled to control wells, 1 = unselective) is 0.93 (inactive). Moreover, the figures for the normalised cell number in assay [19] (measured here: epithelial PC-3E GFP cell survival) and in assay [19] (measured here: mesenchymal TEM4-18 mCherry cell survival) were 0.26 and 0.24, respectively. The z-score in assay [15] (setting [20]) was 2.78 (active) and -2.05 (inactive); in assay [15] (setting [21]) it was 0.0317 and -0.672 and 1.64. In assay [16], the remaining NAD was 10 nM (inactive). In addition, the luciferase signal in assay [17] was 368 AU (active). Further, in the assay on F380Y, the log fold change Tl+ flux was -0.0721 (inactive).
